From PubChem BioAssay
“And” between values parts separate entries of the source, which are not always exact repeats. Identical values can stand only once. The source made the active and inactive calls.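 The calls were made as follows, unless noted: active = thallium flux through the channel raised or lowered by more than 3 SD from vehicle-only wells, actives on both sides; inactive = the rest.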

Experiments:
[1] = molecular target: NAD(+) hydrolase SARM1 (Homo sapiens) (UniProt Q6SZW1); experiment: blocking NAD cleavage by SARM1 SAM-TIR – cell lysate, NAD-Glo luminescence (AID 1508614;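 active = compound whose remaining NAD level is above about 45 nM, limit read from the data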;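 also: higher remaining NAD means stronger inhibition of SARM1 NADase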); details: SAM-TIR HEK293T lysate NADase, at 1 µM, stronger effect = higher value
NAD(+) hydrolase SARM1 (Homo sapiens), sequence (Q6SZW1 whole entry, looked up, the tested form may be a part): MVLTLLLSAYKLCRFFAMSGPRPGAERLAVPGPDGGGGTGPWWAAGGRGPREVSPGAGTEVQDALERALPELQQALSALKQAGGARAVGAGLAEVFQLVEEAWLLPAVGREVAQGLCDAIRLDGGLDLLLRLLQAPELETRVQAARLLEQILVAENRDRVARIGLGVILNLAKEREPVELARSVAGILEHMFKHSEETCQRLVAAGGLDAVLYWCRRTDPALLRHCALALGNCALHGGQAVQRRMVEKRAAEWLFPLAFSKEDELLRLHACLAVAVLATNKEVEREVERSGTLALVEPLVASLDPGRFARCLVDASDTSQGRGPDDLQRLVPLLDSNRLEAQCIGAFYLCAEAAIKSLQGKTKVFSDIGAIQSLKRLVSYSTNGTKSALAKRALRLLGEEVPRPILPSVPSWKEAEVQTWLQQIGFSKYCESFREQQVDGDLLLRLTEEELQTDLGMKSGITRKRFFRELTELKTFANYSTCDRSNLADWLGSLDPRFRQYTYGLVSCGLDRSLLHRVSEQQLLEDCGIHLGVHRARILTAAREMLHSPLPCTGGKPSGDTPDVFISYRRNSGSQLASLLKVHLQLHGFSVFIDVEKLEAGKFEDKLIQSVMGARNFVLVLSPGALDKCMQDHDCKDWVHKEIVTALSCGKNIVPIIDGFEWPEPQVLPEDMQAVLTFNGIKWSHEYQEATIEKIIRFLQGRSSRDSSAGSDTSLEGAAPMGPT

[2] = molecular target: Mitogen-activated protein kinase 7 (Homo sapiens) (UniProt Q13164); experiment: Gal4-ERK5 driven luciferase induction – cell-based, HTS, primary screen (AID 1508626;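 active = luciferase signal above three times the same-plate solvent-only control wells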;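 also: luciferase driven by Gal4-ERK5 fusion binding five Gal4 sites before minimal TATA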); details: HeLa Gal4-ERK5 transactivation, 18 h, at 5 µM, stronger effect = higher value
Mitogen-activated protein kinase 7 (Homo sapiens), sequence (Q13164 whole entry, looked up, the tested form may be a part): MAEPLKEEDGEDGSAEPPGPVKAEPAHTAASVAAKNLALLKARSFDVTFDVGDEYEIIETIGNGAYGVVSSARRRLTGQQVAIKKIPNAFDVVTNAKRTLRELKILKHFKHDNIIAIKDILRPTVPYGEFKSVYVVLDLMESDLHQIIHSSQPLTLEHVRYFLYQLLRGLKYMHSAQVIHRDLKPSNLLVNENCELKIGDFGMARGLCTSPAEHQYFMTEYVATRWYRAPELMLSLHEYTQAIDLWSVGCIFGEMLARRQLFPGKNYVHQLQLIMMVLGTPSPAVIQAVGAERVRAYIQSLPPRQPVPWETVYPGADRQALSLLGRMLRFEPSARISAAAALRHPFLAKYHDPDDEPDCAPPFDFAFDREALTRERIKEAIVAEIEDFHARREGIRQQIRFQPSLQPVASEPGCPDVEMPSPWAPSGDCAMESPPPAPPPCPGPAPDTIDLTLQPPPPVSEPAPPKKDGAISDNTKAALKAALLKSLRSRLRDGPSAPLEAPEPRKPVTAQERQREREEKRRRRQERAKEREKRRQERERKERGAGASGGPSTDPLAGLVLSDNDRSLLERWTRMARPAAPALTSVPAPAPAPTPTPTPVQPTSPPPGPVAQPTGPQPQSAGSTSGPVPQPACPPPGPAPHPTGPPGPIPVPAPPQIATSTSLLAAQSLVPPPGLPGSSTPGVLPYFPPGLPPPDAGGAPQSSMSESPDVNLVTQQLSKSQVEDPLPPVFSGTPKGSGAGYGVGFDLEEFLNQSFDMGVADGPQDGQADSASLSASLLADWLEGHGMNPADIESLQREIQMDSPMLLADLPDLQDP

[3] = galactose survival enhancers in mitochondrial complex I cybrids – cell-based, galactose medium, ATP luminescence, primary screen (AID 1645843;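 active = z-score of at least 1.8 in each of two replicates, scored against plate mean and spread of sample wells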;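 also: positive z means more ATP and so rescue of galactose-driven cybrid death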); details: complex I mutant cybrid cells, 72 h, stronger effect = higher value
F380Y = experiment: BK channel mutant inhibitors and activators – cell-based, U2OS BacMam, thallium flux, beta subunits, selectivity assay, profiling panel (AID 1259406); details: U2OS BacMam BK variants, at 30 µM;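 also: initial slope of Thallos dye fluorescence rise after thallium is added; log ratio against the mean of 0.3% DMSO vehicle wells on the same plate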
F380Y/beta1 = experiment: as above; details: U2OS BacMam BK variants, at 30 µM
[4] = growth inhibition, single agent or in combination, cell-based, chromothripsis tumors, cisplatin or BGB combos (AID 1671449; in the data active = inhibition above about 80%;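 also: cells exposed for 96 hours; 0% = vehicle DMSO and 100% = killing by high DMSO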); details: LFS_MB_P medulloblastoma cells
[5] = growth inhibition, single agent and combos, cell-based, chromothripsis tumors, cisplatin or BGB combos (AID 1671450; in the data active = inhibition above about 80%;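 also: cells exposed to compound for four days; 0% = vehicle DMSO and 100% = cell killing by high DMSO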); details: HDN33 neuroblastoma cells, stronger effect = higher value
[6] = growth inhibition, single agents and combos, ICB984, cell-based, cisplatin or BGB combos, synergistic combos for chromothripsis tumors (AID 1671451; call rule not given here;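 also: cells exposed for 96 hours before readout; 0% = vehicle DMSO and 100% = killing by high DMSO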); details: ICB984 medulloblastoma cells, drug combinations, stronger effect = higher value
[7] = growth inhibition, single agents and combos, LFS_MB_1R, cell-based, cisplatin or BGB combos, synergistic combos for chromothripsis tumors (AID 1671452; in the data active = inhibition above about 80%;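 also: cells exposed for 96 hours before readout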); details: LFS_MB_1R medulloblastoma cells, stronger effect = higher value
[8] = growth inhibition, single agents and combos, HTB85, cell-based, BGB or cisplatin IC20 combos, synergistic combos for chromothripsis tumors (AID 1671453; in the data active = inhibition above about 80%;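 also: cells exposed for 96 hours before readout; 0% = vehicle DMSO and 100% = high DMSO killing control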); details: HTB85 osteosarcoma cells, drug combinations, stronger effect = higher value
[9] = growth inhibition, single agents and combos, CRL2098, cell-based, BGB or cisplatin IC20 combos, synergistic combos for chromothripsis tumors (AID 1671454; in the data active = inhibition above about 80%;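 also: cells exposed for 96 h before readout; 0% = vehicle DMSO and 100% = killing by high DMSO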); details: CRL2098 osteosarcoma cells, drug combinations, stronger effect = higher value
[10] = growth inhibition, single agents and combos, HD-MB03, cell-based, BGB or cisplatin IC20 combos, synergistic combos for chromothripsis tumors (AID 1671455; in the data active = inhibition above about 83%;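 also: 0% = vehicle DMSO and 100% = high DMSO as cytotoxic control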); details: HD-MB03 medulloblastoma cells, stronger effect = higher value
[11] = growth inhibition, single agents and combos, UWB1.289, cell-based, BGB or cisplatin combos, synergistic combos for chromothripsis tumors (AID 1671456; in the data active = inhibition above about 80%;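 also: cells exposed to compound for four days; 0% = vehicle DMSO and 100% = killing by high DMSO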); details: UWB1.289 ovarian carcinoma cells, stronger effect = higher value
[12] = growth inhibition, single agents and combos, LFS_MB_2R, cell-based, cisplatin combos, synergistic combos for chromothripsis tumors (AID 1671457; in the data active = inhibition above about 80%;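 also: cells exposed to compound for four days before readout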); details: LFS_MB_2R medulloblastoma cells, stronger effect = higher value
[13] = growth inhibition, MDA-MB-436, cell-based, BGB or cisplatin combos, synergistic combos for chromothripsis tumors (AID 1671458; call rule not given here;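 also: cells exposed for 96 hours; 0% = vehicle DMSO and 100% = killing by high DMSO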); details: MDA-MB-436 breast carcinoma growth inhibition, drug combinations, stronger effect = higher value
[14] = UWB1.289_BRCA1 ovarian cancer growth, cell-based, BGB or cisplatin combinations (AID 1671459; in the data active = inhibition above about 80%); details: UWB1.289 BRCA1 ovarian carcinoma, drug combinations, stronger effect = higher value
[15] = drug combination toxicity in non-malignant astrocytes – cell-based, BGB or cisplatin IC20 combos, cytotoxicity control for chromothriptic childhood tumor combination screen (AID 1671460; in the data active = inhibition above about 80%;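 also: cells exposed to compounds for 96 hours before viability readout; 0% = vehicle and 100% = killing control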); details: Human astrocytes, viability inhibition, drug combinations, at 0.5 µM, stronger effect = higher value
[16] = BT084 cell growth, single and combined drugs, ICGC_MB145, cisplatin and BGB IC40 combos (AID 1671461; in the data active = inhibition above about 80%;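 also: cells exposed to drugs for 96 hours; 0% = vehicle DMSO and 100% = high DMSO full killing control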); details: BT084 medulloblastoma cells, drug combinations, stronger effect = higher value
[17] = RCMB18 cell growth, single agent and combined, cisplatin and BGB IC40 combos (AID 1671462; in the data active = inhibition above about 80%;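 also: cells exposed to compound for four days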); details: RCMB18 medulloblastoma cells, stronger effect = higher value
[18] = CRL1545 cell growth, single agent and combined, cisplatin and BGB IC20 combos (AID 1671464; in the data active = inhibition above about 80%;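 also: cells exposed to compound for 96 hours before readout; 0% = vehicle DMSO and 100% = high DMSO killing control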); details: CRL1545 osteosarcoma cells, stronger effect = higher value
[19] = measured here: combination with BGB IC40, at 0.05 µM
[20] = measured here: with BGB IC20 combination, at 0.5 µM
[21] = measured here: with cisplatin IC20 combination, at 0.5 µM
[22] = measured here: combination with cisplatin, at 0.5 µM
[23] = measured here: combination with cisplatin, at 5 µM

Q: With O=C(CCNNC(=O)c1ccncc1)NCc1ccccc1 as the compound, how does the remaining NAD [1] read?
A: 10 nM (inactive)

Q: What about the luciferase signal [2] of the same compound?
A: 76 AU (inactive)

Q: What about the z-score [3] of the same compound?
A: 0.035 (inactive) and 0.205 (inactive) and 0.305 (inactive)

Q: And the log fold change Tl+ flux (F380Y)?
A: 0.000985 (inactive)

Q: And the log fold change Tl+ flux (F380Y/beta1)?
A: 0.00246 (inactive)

Q: Which results are given for COC1=C(OC)C(=O)C(CCCCCCCCCCO)=C(C)C1=O?
A: remaining NAD [1]: 10 nM (inactive); z-score [3]: -1.85 (inactive) and -2.1 (inactive); log fold change Tl+ flux (F380Y): -0.163 (active); log fold change Tl+ flux (F380Y/beta1): 0.138 (active)

Q: Which results are given for Cc1cnc(NC(=O)C2=C(O)c3ccccc3S(=O)(=O)N2C)s1?
A: remaining NAD [1]: 10 nM (inactive); luciferase signal [2]: 52 AU (inactive); z-score [3]: 1.35 (inactive) and 0.585 (inactive) and 0.515 (inactive); log fold change Tl+ flux (F380Y): -0.00196 (inactive); log fold change Tl+ flux (F380Y/beta1): -0.0291 (inactive)

Q: What does the source list for CC(C)(C(=O)c1cccnc1)c1cccnc1?
A: remaining NAD [1]: 100 nM (active); z-score [3]: 0.18 (inactive); log fold change Tl+ flux (F380Y): -0.0599 (inactive); log fold change Tl+ flux (F380Y/beta1): 0.0309 (inactive)

Q: What does the source list for Cc1[nH]c(=O)c(C#N)cc1-c1ccncc1?
A: remaining NAD [1]: 10 nM (inactive); z-score [3]: 0.46 (inactive) and 0.67 (inactive) and 0.525 (inactive); log fold change Tl+ flux (F380Y): 0.00987 (inactive); log fold change Tl+ flux (F380Y/beta1): -0.00723 (inactive)

Q: For CC(C)(C)NC(=O)[C@H]1CC[C@H]2[C@@H]3CC[C@H]4NC(=O)C=C[C@]4(C)[C@H]3CC[C@]12C, which remaining NAD [1] is on record?
A: 10 nM (inactive)

Q: What about the z-score [3] of the same compound?
A: 0.465 (inactive)

Q: What about the log fold change Tl+ flux (F380Y) of the same compound?
A: 0.0287 (inactive)

Q: And the log fold change Tl+ flux (F380Y/beta1)?
A: 0.0111 (inactive)

Q: Which remaining NAD [1] does the source give for Nc1nc2c(ncn2COC(CO)CO)c(=O)[nH]1 here?
A: 10 nM (inactive)

Q: What about the inhibition ([4]; at 0.5 µM, stronger effect = higher value) of the same compound?
A: -14.4% (inactive)

Q: What about the inhibition ([4]; measured here: combination with BGB IC20, at 0.005 µM) of the same compound?
A: -4.12%

Q: What about the inhibition ([4]; measured here: combination with BGB IC40, at 0.005 µM) of the same compound?
A: -22.8%

Q: What about the inhibition [4, 19] of the same compound?
A: 1.72%

Q: And the inhibition ([4]; measured here: combination with cisplatin, at 0.5 µM, stronger effect = higher value)?
A: -35.5%

Q: And the inhibition ([4]; measured here: combination with cisplatin, at 5 µM, stronger effect = higher value)?
A: 126%

Q: And the inhibition ([5]; BGB combo, at 5 µM)?
A: 30.5%

Q: And the inhibition ([5]; at 0.5 µM)?
A: -5.69% (inactive)

Q: What about the inhibition ([5]; cisplatin combo, at 5 µM) of the same compound?
A: 55%

Q: What about the inhibition [5, 20] of the same compound?
A: -10.7%

Q: What about the inhibition [5, 21] of the same compound?
A: 0.325%

Q: And the inhibition ([5]; single agent, at 5 µM)?
A: 66%

Q: And the inhibition ([6]; BGB IC20 combo, at 0.005 µM)?
A: -34.3%

Q: And the inhibition ([6]; BGB IC40 combo, at 0.005 µM)?
A: -7.26%

Q: What about the inhibition ([6]; BGB IC40 combo, at 0.05 µM) of the same compound?
A: 96.7%

Q: What about the inhibition ([6]; at 0.5 µM) of the same compound?
A: -23.8% (inactive)

Q: What about the inhibition ([6]; cisplatin combo, at 0.05 µM) of the same compound?
A: 96.7%

Q: What about the inhibition ([6]; cisplatin combo, at 0.5 µM) of the same compound?
A: -39.7%

Q: And the inhibition ([6]; cisplatin combo, at 5 µM)?
A: -4.59%

Q: What about the inhibition ([6]; measured here: 5 uM single agent, at 5 µM) of the same compound?
A: -6.09%

Q: What about the inhibition ([7]; at 0.5 µM) of the same compound?
A: 26.9% (inactive)

Q: What about the inhibition [7, 19] of the same compound?
A: -58.1%

Q: What about the inhibition [7, 22] of the same compound?
A: 61.8%

Q: What about the inhibition [7, 23] of the same compound?
A: 106%

Q: And the inhibition ([8]; at 0.5 µM)?
A: -13.4% (inactive)

Q: And the inhibition ([8]; measured here: with BGB IC20, at 0.5 µM)?
A: -37.4%

Q: What about the inhibition ([8]; measured here: with BGB IC20, at 5 µM) of the same compound?
A: 32.5%

Q: And the inhibition ([8]; measured here: with cisplatin IC20, at 0.5 µM)?
A: -11.6%

Q: And the inhibition ([8]; measured here: with cisplatin IC20, at 5 µM)?
A: 68.7%

Q: And the inhibition ([8]; single agent, at 5 µM)?
A: 71%

Q: What about the inhibition ([9]; at 0.5 µM) of the same compound?
A: 2.15% (inactive)

Q: What about the inhibition ([9]; measured here: combination with BGB at IC20, at 0.5 µM) of the same compound?
A: 2.66%

Q: What about the inhibition ([9]; measured here: combination with cisplatin at IC20, at 0.5 µM) of the same compound?
A: 0.146%

Q: And the inhibition ([10]; at 0.5 µM)?
A: -7.18% (inactive)

Q: What about the inhibition ([10]; measured here: combo with BGB at IC20, at 0.5 µM) of the same compound?
A: -5.76%

Q: And the inhibition ([10]; measured here: combo with cisplatin at IC20, at 0.5 µM)?
A: -11.1%

Q: And the inhibition ([11]; at 0.5 µM)?
A: 8.41% (inactive)

Q: And the inhibition ([11]; measured here: inhibition with BGB combination, at 0.05 µM)?
A: -10.6%

Q: What about the inhibition ([11]; measured here: inhibition with cisplatin combination, at 0.05 µM) of the same compound?
A: 1.36%

Q: And the inhibition ([12]; at 0.5 µM)?
A: 1.52% (inactive)

Q: What about the inhibition [12, 22] of the same compound?
A: 8.4%

Q: And the inhibition [12, 23]?
A: 102%

Q: What about the inhibition ([13]; at 0.5 µM) of the same compound?
A: -1.05% (inactive)

Q: What about the inhibition ([13]; measured here: BGB combination, at 0.5 µM) of the same compound?
A: 1.08%

Q: And the inhibition ([13]; measured here: BGB combination, at 5 µM)?
A: 38.9%

Q: What about the inhibition ([13]; measured here: cisplatin combination, at 0.5 µM) of the same compound?
A: -7.9%

Q: And the inhibition ([13]; measured here: cisplatin combination, at 5 µM)?
A: 51.5%

Q: What about the inhibition ([14]; BGB combination, concentration series, at 5 µM) of the same compound?
A: 35.4%

Q: What about the inhibition ([14]; at 0.5 µM) of the same compound?
A: 7.28% (inactive)

Q: What about the inhibition ([14]; cisplatin combination, concentration series, at 5 µM) of the same compound?
A: 66%

Q: What about the inhibition [15] of the same compound?
A: 19.3% (inactive)

Q: What about the inhibition ([15]; measured here: combo with BGB IC20) of the same compound?
A: 14.4%

Q: What about the inhibition ([15]; measured here: combo with cisplatin IC20) of the same compound?
A: 21.1%

Q: And the inhibition ([16]; at 0.5 µM)?
A: 25.1% (inactive)

Q: And the inhibition ([16]; cisplatin combination, at 0.5 µM)?
A: 43%

Q: What about the inhibition ([16]; cisplatin combination, at 5 µM) of the same compound?
A: 103%

Q: And the inhibition ([16]; measured here: BGB IC40 combination 0.05 uM, at 0.05 µM)?
A: 16.9%

Q: And the inhibition ([16]; single agent, at 5 µM)?
A: 107%

Q: And the inhibition ([17]; at 0.5 µM)?
A: 15.7% (inactive)

Q: And the inhibition ([17]; cisplatin combo, at 5 µM)?
A: 102%

Q: And the inhibition ([17]; measured here: BGB IC40 combination, at 0.05 µM)?
A: 12.8%

Q: What about the inhibition [17, 22] of the same compound?
A: 27.1%

Q: What about the inhibition ([17]; single agent, at 5 µM) of the same compound?
A: 88.8%

Q: What about the inhibition ([18]; at 0.5 µM) of the same compound?
A: 44.7% (inactive)

Q: And the inhibition [18, 20]?
A: 29.8%

Q: And the inhibition [18, 21]?
A: 52.1%

Q: What about the inhibition ([18]; single agent, at 0.05 µM) of the same compound?
A: 3.9%

Q: And the inhibition ([18]; single agent, at 5 µM)?
A: 93.9%

Q: What about the log fold change Tl+ flux (F380Y) of the same compound?
A: -0.00258 (inactive)

Q: What about the log fold change Tl+ flux (F380Y/beta1) of the same compound?
A: 0.0388 (inactive)
